Source: PubChem (National Center for Advancing Translational Sciences (NCATS))
AmpC detergent – blocks E. coli AmpC beta-lactamase in detergent assay | P00811 | AmpC hydrolysis of nitrocefin, absorbance 480 nm, 0.01% Triton | Potency, µM (series often up to 114 µM), without a hit: top-dose activity change, negative = inhibition, most hits filed as inhibitors | 0.041% of 370,000 active;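 note: potency is the fitted concentration of half-maximal effect; 0% = no-compound wells and -100% = no-enzyme wells; nearly all actives have a fitted effect of over 25% in size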
Target sequence (P00811 whole entry, looked up): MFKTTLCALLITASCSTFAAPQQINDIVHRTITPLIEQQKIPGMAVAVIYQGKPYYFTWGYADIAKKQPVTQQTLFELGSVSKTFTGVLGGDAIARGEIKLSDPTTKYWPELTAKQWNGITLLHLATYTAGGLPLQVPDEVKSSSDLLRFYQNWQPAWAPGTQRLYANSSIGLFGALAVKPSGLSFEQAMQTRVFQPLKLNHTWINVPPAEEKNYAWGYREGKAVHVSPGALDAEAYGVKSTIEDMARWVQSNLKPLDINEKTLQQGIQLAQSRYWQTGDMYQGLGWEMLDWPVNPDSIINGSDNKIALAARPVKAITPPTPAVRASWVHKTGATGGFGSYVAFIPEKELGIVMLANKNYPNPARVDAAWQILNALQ
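20 mM phosphate pH 7.0 + 0.01% (detergent screen) or 0.0001% Triton X-100; 5.3 nM AmpC reagent; cpd preinc 15 min RT; nitrocefin (800 uM stock) to start; A480 q20 s × 4 min; Activity was normalised to no-enzyme and no-compound control wells.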
SARS PLP yeast – blocks SARS-CoV papain-like protease in a yeast assay; S. cerevisiae expressing SARS-CoV PLpro, growth rescue; Potency, µM (series often up to 32.9 µM), without a hit: at the highest dose activity, positive = growth rescue, usual class: activators; 0.19% of 330,000 active; calls by dose curve; note: potency is the fitted concentration of half-maximal effect; 0% is about no effect; nearly all actives have a fitted effect of over 55% in size
AMA1 RON2 block – disrupts binding of P. falciparum AMA1 to RON2; AlphaScreen AMA1-biotinylated RON2 peptide binding; Potency, µM (titrated, usually from 58.2 µM), without a hit: at the highest dose activity change, negative = inhibition, hits mostly inhibitors; 0.2% of 360,000 active;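 note: potency is the fitted concentration of half-maximal effect; 0% = vehicle wells and -100% = peptide control; nearly all actives have a fitted effect of over 45% in size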
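AMA1 (3D7) with his tag at 25 nM final met compounds first, then biotinylated RON2 peptide at 25 nM; detection used donor plus acceptor beads, 10 µg/mL apiece, read by AlphaScreen after 30 min at room temperature.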
AmpC no deterg – blocks E. coli AmpC beta-lactamase in detergent-free assay; P00811; AmpC nitrocefin hydrolysis, absorbance 480 nm, 0.0001% Triton; Potency, µM (series often up to 57.1 µM), without a hit: at the highest dose activity change, negative = inhibition, actives largely listed as inhibitors; 0.52% of 330,000 active; AID 485341;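 note: potency is the fitted concentration of half-maximal effect; plate controls were no compound for no effect and no enzyme for full effect; nearly all actives have a fitted effect of over 20% in size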
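AmpC (5.3 nM in the dispensed reagent) in 20 mM phosphate pH 7.0 with 0.01% (detergent screen) or 0.0001% Triton X-100 was preincubated with compounds for 15 min at room temperature. Nitrocefin was then added from an 800 uM solution, and hydrolysis was followed at 480 nm.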
CHX counter – affects cycloheximide protein synthesis inhibition readout, counter-screen. cell reporter, cycloheximide protein synthesis inhibition counterscreen. max response, %. 12% of 300,000 active. AID 2314; in the data active = max response mostly above about 13%, no sharp cut-off; inactive = mostly below about 14%; note: read at 38.3 µM for the half of the compounds with a filed dose; 0% is about no effect
Shiga inhibitor – blocks Shiga toxin action in Vero cells | Vero cells, Shiga toxin protein synthesis inhibition reporter | inhibition, % at 38.7 µM | 9.2% of 290,000 active | AID 2315; in the data active = inhibition mostly above about 28%, no sharp cut-off; inactive = mostly below about 43%; note: 0% is about no effect
Numbers without * were called inactive; [ ] = dose if it differs, or a comment. Only a selection was taken, and hits are over-represented in it overall. Unless noted, calls come from the whole dose curve; as a rule, active = well fitted curve in the direction sought with a large enough effect; inconclusive = small, poorly fitted or top-dose-only effect, or another doubt; inactive = no such curve, though single readings can be large; an effect the other way counts as inactive or inconclusive.

How did CN(C)S(=O)(=O)c1cccc(C(=O)Nc2ccc3c(c2)CCC3)c1 do in these assays?
AmpC detergent: -2%; SARS PLP yeast: -1%; AMA1 RON2 block: -2%; AmpC no deterg: -23%; CHX counter: 43*; Shiga inhibitor: 106*

Results for CCOc1ccccc1C(=O)Nc1nnc(C(C)C)s1 ?
AmpC detergent: -12%; SARS PLP yeast: 2%; AMA1 RON2 block: 18%; AmpC no deterg: 33%; CHX counter: 6; Shiga inhibitor: 14

Results for Cc1nc2cc(NC(=O)N3CCCCC3)ccc2n1C ?
AmpC detergent: 1%; SARS PLP yeast: 17%; AMA1 RON2 block: -2%; AmpC no deterg: -13%; CHX counter: 19*; Shiga inhibitor: 44*

Results for CCOCCCNC(=O)C1(O)c2ccccc2NC(=O)N1c1ccc(Cl)cc1 (centres undefined) ?
AmpC detergent: -1%; SARS PLP yeast: 9%; AMA1 RON2 block: 1%; AmpC no deterg: -21%; CHX counter: 11; Shiga inhibitor: 65

Results for O=C(NC1=NCCS1)c1sc2ccccc2c1Cl ?
AmpC detergent: 2%; SARS PLP yeast: -26%; AMA1 RON2 block: 14%; AmpC no deterg: -28%; CHX counter: 47*; Shiga inhibitor: 93*

Results for CCNC(=O)CC1C(=O)N(c2ccccc2)C(=O)N1Cc1ccc(OC)cc1 (centres undefined) ?
AmpC detergent: -7%; SARS PLP yeast: -3%; AMA1 RON2 block: 0%; AmpC no deterg: -5%; CHX counter: 13*; Shiga inhibitor: -2

What do the screens show for `CC(=O)Nc1ccc(S(=O)(=O)NC2CC(=O)N(c3cccc(F)c3)C2)cc1` (centres undefined)?
AmpC detergent: -15%; SARS PLP yeast: -7%; AMA1 RON2 block: 13%; AmpC no deterg: -15%

What do the screens show for `O=[N+]([O-])c1cccc(C2CC(c3ccccc3)=NN2c2ccccc2)c1` (centres undefined)?
AmpC detergent: 2%; SARS PLP yeast: inconclusive; AMA1 RON2 block: inconclusive; AmpC no deterg: -41%; CHX counter: 20*; Shiga inhibitor: 55

Results for O=C(Nc1ccc(Br)cc1)c1csc(-c2ccncc2)n1 ?
AmpC detergent: -7%; SARS PLP yeast: -2%; AMA1 RON2 block: -14%; AmpC no deterg: 9%; CHX counter: 15; Shiga inhibitor: 10

How did C=CCn1c(C)cc(C(=O)CSc2nc3ccccc3[nH]2)c1C do in these assays?
AmpC detergent: 3%; SARS PLP yeast: -12%; AMA1 RON2 block: -13%; AmpC no deterg: -46%; CHX counter: 34*; Shiga inhibitor: 69*

What do the screens show for `COc1cc(Br)c(/C=C(\C#N)c2nc3ccccc3[nH]2)cc1OC`?
AmpC detergent: 17%

How did CC1(C(=O)NCC2CC2)C=CC2(CCCCC2)N1C(=O)c1ccccc1 (centres undefined) do in these assays?
AmpC detergent: inconclusive; SARS PLP yeast: -3%; AMA1 RON2 block: 6%; AmpC no deterg: 8%; CHX counter: 66*; Shiga inhibitor: 49*

What do the screens show for `Cc1cc(C)c2c(N)c(C(=O)Nc3ccccc3F)sc2n1`?
AmpC detergent: -15%; SARS PLP yeast: -1%; AMA1 RON2 block: 0%; AmpC no deterg: -12%; CHX counter: 34*; Shiga inhibitor: 41*

How did Cc1cccc(-c2ccc(C=Nc3c(C)n(C)n(-c4ccccc4)c3=O)o2)c1 do in these assays?
AmpC detergent: 3%; SARS PLP yeast: 11%; AMA1 RON2 block: -9%; AmpC no deterg: 51%; CHX counter: 28*; Shiga inhibitor: 35

What do the screens show for `O=C(Nc1ccccc1C(=O)O)c1ccccc1`?
AmpC detergent: -18%; SARS PLP yeast: -4%; AMA1 RON2 block: -7%; AmpC no deterg: -12%; CHX counter: 2; Shiga inhibitor: -7

Results for CCOc1ccc(C(=O)/C=C/Nc2ccc(S(=O)(=O)N=C(N)N)cc2)cc1 ?
AmpC detergent: -9%; SARS PLP yeast: -11%; AMA1 RON2 block: 5%; AmpC no deterg: -14%; CHX counter: 23*; Shiga inhibitor: 62*

Results for O=C(NC1CCCCC1)C(c1cccs1)N(C(=O)c1ccco1)c1ccc2c(c1)OCCO2 (centres undefined) ?
AmpC detergent: -15%; SARS PLP yeast: -8%; AMA1 RON2 block: 0%; AmpC no deterg: 14%; CHX counter: 24*; Shiga inhibitor: 10*

What do the screens show for `COc1ccc(/C=N/NC(=O)c2ccc3c(c2)NC(=O)C(C)(C)O3)cc1OC`?
AmpC detergent: -1%; SARS PLP yeast: 1%; AMA1 RON2 block: 0%; AmpC no deterg: -18%; CHX counter: -5; Shiga inhibitor: -8

Results for CCCn1c(NCc2ccc3c(c2)OCO3)nc2ccccc21 ?
AmpC detergent: 4%; SARS PLP yeast: 1%; AMA1 RON2 block: 7%; AmpC no deterg: 0%; CHX counter: 20*; Shiga inhibitor: 34

How did O=c1cc(-c2ccc(O)cc2)oc2c([C@@H]3O[C@H](CO)[C@@H](O)[C@H](O)[C@H]3O)c(O)c([C@@H]3O[C@H](CO)[C@@H](O)[C@H](O)[C@H]3O)c(O)c12 do in these assays?
AmpC detergent: -3%; SARS PLP yeast: 2%; AMA1 RON2 block: 2%; AmpC no deterg: -3%; CHX counter: -3; Shiga inhibitor: -11

How did COc1ccc2[nH]cc(C(=O)CN3CCCC(C)C3)c2c1 (centres undefined) do in these assays?
AmpC detergent: -2%; SARS PLP yeast: -2%; AMA1 RON2 block: -3%; AmpC no deterg: -36%; CHX counter: -1; Shiga inhibitor: 15

Results for CC(C)CNc1oc(-c2ccccc2Cl)nc1C#N ?
AmpC detergent: 4%; SARS PLP yeast: -2%; AMA1 RON2 block: -14%; AmpC no deterg: -10%; CHX counter: 14*; Shiga inhibitor: 29*

What do the screens show for `COc1ccc(-c2cnn(-c3ccccc3)c2N)cc1OC`?
AmpC detergent: 6%; SARS PLP yeast: -12%; AMA1 RON2 block: -3%; AmpC no deterg: -6%; CHX counter: 12; Shiga inhibitor: 36

What do the screens show for `O=C(c1ccc(-c2ccccc2)cc1)N1CCN(c2nc3ccccc3o2)CC1`?
AmpC detergent: 4%; SARS PLP yeast: 1%; AMA1 RON2 block: 0%; AmpC no deterg: -9%; CHX counter: 15*; Shiga inhibitor: 13

Results for CCc1ccc(OC)c(S(=O)(=O)Nc2ccccc2C)c1 ?
AmpC detergent: -2%; SARS PLP yeast: 1%; AMA1 RON2 block: 0%; AmpC no deterg: -19%; CHX counter: 0; Shiga inhibitor: -4

How did Cc1c(C(=O)N/N=C/c2cccnc2)sc(N)c1C#N do in these assays?
AmpC detergent: 2%; SARS PLP yeast: 1%; AMA1 RON2 block: 58%; AmpC no deterg: -20%; CHX counter: 12*; Shiga inhibitor: 26

Results for CCOC(=O)[C@H]1[C@H]2COc3ccc(OC)cc3[C@H]2N2C(=O)CN(Cc3ccccc3)C(=O)[C@@]12C ?
AMA1 RON2 block: -3%

What do the screens show for `NNC(=O)c1cc(-c2ccccc2)sc1N`?
AmpC detergent: 6%; SARS PLP yeast: -3%; AMA1 RON2 block: 63%; AmpC no deterg: -40%; CHX counter: 36*; Shiga inhibitor: 36
